Measurements as given in PubChem BioAssay (NCI).
Compounds without any hit were thinned out: in the full panel of roughly 83,000, 20% have a hit.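 Single-concentration screen, 48 h exposure, 96-well plates. Endpoint: percent growth. Below 10 = active.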 The source made the active and inactive calls.

How the values were obtained:
Assay in all cases: NCI-60 one-dose screen, 48 h (100 = growth as untreated, 0 = no growth, -100 = all killed)
Settings in all cases: 10 µM unless noted
[1] = system: DU-145 prostate
[2] = system: MALME-3M melanoma
[3] = system: MDA-MB-231 breast
[4] = system: RXF 393 renal
[5] = system: SF-268 CNS
[6] = system: SF-295 CNS
[7] = system: UACC-257 melanoma
[8] = system: M14 melanoma
[9] = system: HCT-15 colon
[10] = system: HT29 colon
[11] = system: SNB-75 CNS
[12] = system: SNB-19 CNS
[13] = system: U251 CNS
[14] = system: PC-3 prostate
[15] = system: SK-MEL-5 melanoma
[16] = system: UACC-62 melanoma
[17] = system: LOX IMVI melanoma
[18] = system: SK-MEL-28 melanoma
[19] = system: SF-539 CNS

Measured: growth

O=C(CCN1CCOCC1)Nc1ccc(Cn2nnc3c2C(=O)c2nnn(Cc4ccc(NC(=O)CCN5CCOCC5)cc4)c2C3=O)cc1
active: [2] -69.9% | [3] -4.23% | [5] 1.49% | [7] -80.5% | [10] 1.57% | [11] -86.7% | [13] -58.7% | [15] -72.9% | [16] -17.3% | [17] -21.9%
inactive: [1] 60.6% | [4] 65.5% | [6] 50.8% | [8] 35.9% | [9] 93.6% | [12] 27.1% | [14] 17.7% | [18] 31.7%

CC(C)CC(CC1=CCC2CC1C2(C)C)C1=C(O)C(C)(C)C(=O)C(C)(C)C1=O (configuration not stated)
inactive: [1] 33.6% | [2] 13.9% | [5] 21.4% | [19] 17% | [8] 20.3% | [9] 13.5% | [11] 19.7% | [12] 16% | [18] 28.8%
active: [3] -6.26% | [4] 7.5% | [6] -24.3% | [7] -23.2% | [10] 1.62% | [14] 5.09% | [15] -31.2% | [16] 9.64% | [17] 6%

Oc1cccc(Nc2nccc(-c3ccc4ccccc4c3)n2)c1
active: [8] 8.25%
inactive: [1] 27.3% | [2] 68% | [3] 37.2% | [4] 37.8% | [5] 47.3% | [6] 25.2% | [19] 11% | [7] 47.3% | [9] 22.2% | [10] 56.8% | [11] 23.3% | [12] 28.7% | [14] 28.1% | [15] 32.5% | [17] 32.5% | [18] 49.5%

CCN1CCN(Cc2ccc(NC(=O)Nc3nc4ccc(Oc5ccnc(C(=O)NC)c5)cc4s3)cc2C(F)(F)F)CC1
inactive: [15] 19.8%
active: [1] -16.1% | [2] -68% | [3] -78.4% | [4] -88.4% | [5] -47.3% | [6] -23.9% | [19] -85.2% | [7] -49.2% | [8] -76.2% | [9] -55.8% | [10] 1.79% | [11] -87.4% | [13] -60.8% | [16] -92.7% | [17] -78.9%

COc1c2ccccc2c(OC)c2[nH]c(=O)ccc12
inactive: [3] 69.4% | [4] 91.3% | [5] 64.4% | [7] 40.8% | [9] 22.1% | [10] 46.6% | [12] 12.2% | [13] 28.4% | [17] 12.1% | [18] 25.4%
active: [1] -95.1% | [2] -63.2% | [6] -21.4% | [8] -46.1% | [11] -21.3% | [15] -96.7% | [16] -6.37%

Cn1cc(-c2ccc(-c3cn(C)c4ncccc34)[nH]2)c2cccnc21
inactive: [1] 94.2% | [2] 86.5% | [3] 63.8% | [4] 10.6% | [5] 45.9% | [6] 86.3% | [7] 64.6% | [8] 76.2% | [9] 50.4% | [10] 97.6% | [11] 59.7% | [12] 76% | [17] 21.8% | [18] 84.8%
active: [14] -29.9% | [15] 9.47% | [16] -4.05%

COC(=O)[C@H](C(C)C)n1c(=O)c2cc(OC)c(OC)cc2c2cnc3[nH]ccc3c21
active: [4] -0.674% | [19] 9.26%
inactive: [1] 51.4% | [2] 85.1% | [3] 48% | [5] 45.6% | [6] 25.2% | [7] 78.7% | [8] 76.1% | [9] 41.3% | [10] 45.5% | [11] 13.2% | [12] 77.7% | [14] 29.2% | [15] 58.8% | [16] 22.3% | [17] 28.2% | [18] 62.2%

CC1(C)CC(=O)C(c2c(-c3ccccc3)[nH]c3[nH]c(=S)[nH]c(=O)c23)=C(O)C1
inactive: [1] 124% | [2] 112% | [3] 101% | [4] 115% | [5] 106% | [6] 152% | [7] 80.2% | [8] 107% | [9] 112% | [10] 106% | [11] 107% | [12] 93% | [14] 83% | [15] 108% | [16] 92.4% | [17] 111% | [18] 110%

O=C(Cn1cc(CN2C(=O)c3ccccc3S2(=O)=O)nn1)Nc1ccc([N+](=O)[O-])cc1Cl
inactive: [1] 105% | [2] 101% | [3] 90% | [4] 110% | [5] 100% | [6] 108% | [19] 101% | [7] 98.6% | [8] 106% | [9] 102% | [10] 108% | [11] 97.4% | [12] 98.2% | [14] 95.4% | [15] 99.7% | [16] 81.8% | [17] 92.1% | [18] 97%

COc1ccc(-c2cc(-c3cccnc3)nc3sc4c(=O)n(-c5ccc(C)cc5)nnc4c23)cc1OC
inactive: [1] 107% | [2] 96% | [3] 79.6% | [4] 101% | [5] 101% | [6] 96.6% | [19] 93.4% | [7] 104% | [8] 104% | [9] 103% | [11] 85.8% | [13] 104% | [14] 95.8% | [15] 97.4% | [16] 98.7% | [17] 97.2% | [18] 99.9%

CN(C)C(=O)c1cc2cnc(Nc3ccc(-c4csc5c(=O)cc(N6CCNCC6)oc45)cc3)nc2n1C1CCCC1
active: [3] 9.91% | [4] -78.6% | [19] -33% | [10] -15.1% | [17] -62.9%
inactive: [1] 29.9% | [2] 60.2% | [5] 19.2% | [6] 15.2% | [7] 64.4% | [8] 27.1% | [9] 19.9% | [11] 20.5% | [12] 24.9% | [14] 10% | [15] 28.5% | [16] 24.6% | [18] 40.7%

CSc1nc(NCCCNc2ccnc3cc(Cl)ccc23)cc(-c2ccccc2)n1
active: [8] -42.5% | [10] 9.09%
inactive: [1] 81.3% | [2] 56.9% | [3] 45.4% | [4] 60.9% | [5] 67.9% | [6] 56.9% | [7] 68.1% | [9] 46.2% | [11] 56.9% | [12] 91.9% | [13] 53.3% | [14] 59.9% | [15] 52.6% | [16] 91% | [17] 31.2%

COc1ccc(-c2cn3c(-c4ccc(OC)cc4)cnc3c(Oc3ccc4c(C)cc(=O)oc4c3)n2)cc1
active: [3] 6.29% | [4] -20.8% | [19] -21.1% | [17] 8.02% | [18] -17.4%
inactive: [1] 29.5% | [2] 26.7% | [5] 65.7% | [6] 23.3% | [7] 29.2% | [8] 38.6% | [9] 63.4% | [10] 25.4% | [11] 14.3% | [13] 22.6% | [14] 17.7% | [15] 28.6% | [16] 50.1%

O=C1C=CC(=O)c2c1nc1n2CCCC1
inactive: [1] 63.2% | [3] 89.9% | [4] 96.5% | [5] 83.5% | [6] 95.8% | [19] 74.9% | [7] 84.8% | [8] 29.9% | [9] 103% | [10] 35.5% | [11] 131% | [12] 63.9% | [14] 89.7% | [15] 22% | [16] 71.4% | [17] 48.8% | [18] 68.3%
active: [2] -71.2%

CC1=N/C(=C\c2cccc(Br)c2)C(=O)O1
inactive: [1] 109% | [2] 98.8% | [3] 105% | [4] 112% | [5] 98.6% | [6] 108% | [19] 115% | [7] 80.6% | [8] 104% | [9] 104% | [10] 108% | [11] 97.7% | [12] 105% | [14] 101% | [15] 100% | [16] 104% | [17] 100% | [18] 114%

C[C@@H]1CC[C@@H]2[C@@H]1[C@H](OC(=O)/C=C/c1ccccc1)[C@]1(c3ccccc3)C[C@@H](OC(=O)CO)[C@@]2(C)O1
inactive: [1] 102% | [2] 108% | [3] 97.2% | [4] 60.6% | [5] 52.5% | [6] 96.4% | [19] 102% | [7] 86% | [8] 105% | [9] 97.7% | [10] 92.2% | [11] 90.2% | [12] 96% | [14] 80.5% | [15] 94.8% | [16] 75.4% | [17] 97.8% | [18] 101%

Oc1ccc(Nc2nccc(-c3ccc4ccccc4c3)n2)cc1
inactive: [1] 55.5% | [2] 59.8% | [3] 30.5% | [4] 60.3% | [5] 47.4% | [6] 61.4% | [19] 37% | [7] 26.7% | [8] 11.1% | [9] 16.9% | [10] 39.3% | [11] 36% | [12] 50.9% | [14] 48.6% | [15] 39.8% | [16] 39.4% | [17] 27.1% | [18] 50.6%

CCOC(=O)C(CC)n1c(=O)c2cc(OC)c(OC)cc2c2cnc3[nH]ccc3c21 (configuration not stated)
inactive: [1] 78.5% | [2] 98.9% | [3] 70.5% | [4] 34.5% | [5] 67.4% | [6] 65% | [19] 66.3% | [7] 97.5% | [8] 88.5% | [9] 75% | [10] 76.9% | [11] 45.3% | [12] 90.8% | [14] 57.1% | [15] 80.9% | [16] 63.2% | [17] 44.8% | [18] 90.7%

NCCN1CCN(c2nccc(-c3ccc4ccccc4c3)n2)CC1
active: [19] -4.96% | [8] -66.8% | [9] 4.28% | [10] -33.6% | [16] -65.3% | [17] -64.8% | [18] -43.4%
inactive: [1] 84.6% | [2] 60.3% | [3] 23.8% | [4] 43.1% | [5] 63.8% | [6] 90.1% | [7] 68.4% | [11] 82.1% | [12] 63.9% | [14] 45.6% | [15] 54.9%

CC(=O)/C(=C/c1cccc(Cl)c1)C(=O)c1ccccc1
inactive: [1] 92.2% | [2] 85.5% | [3] 84.8% | [4] 93.1% | [5] 79.2% | [6] 96.1% | [19] 105% | [7] 72.3% | [8] 73.1% | [9] 70% | [10] 67.7% | [11] 84.7% | [12] 94.3% | [14] 63.1% | [15] 89.9% | [16] 83.3% | [18] 90.9%
active: [17] 6.93%
